About 79,000 compounds went through this panel and 15% of them were active in at least one assay; those are over-represented in the sample as a whole. Active and inactive are the calls of the source. Rule as the data show it: active = growth inhibition above about 70%; inactive = the rest.
How the values were obtained:
[1] = NCI Yeast Anticancer Drug Screen. Data for the rad52 strain (AID 147);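 also: 0% = growth of vehicle-treated control cultures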; conditions: S. cerevisiae rad52 mutant growth inhibition, hits give high values
In short: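 Measured: yeast growth inhibition. System: strain with a defined DNA damage repair alteration. Reference: vehicle-treated control cultures.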

[2] = NCI Yeast Anticancer Drug Screen. Data for the wt1 strain (AID 149);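 also: 0% = growth of vehicle-treated wt1 cultures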; conditions: S. cerevisiae wt1 strain (SPY 50644) growth inhibition, hits give high values
In short: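 The wt1 strain was treated with compounds, and growth was compared with vehicle-treated cultures to give inhibition.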

[3] = NCI Yeast Anticancer Drug Screen. Data for the rad50EPP+ strain (AID 151);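 also: 0% = growth of vehicle-treated control cultures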; conditions: S. cerevisiae rad50 mutant strain, hits give high values
In short: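 One strain with a rad50 alteration (rad50EPP+) was compound-treated, its growth then compared to that of vehicle controls.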

[4] = NCI Yeast Anticancer Drug Screen. Data for the mgt1 strain (AID 153); conditions: S. cerevisiae mgt1 mutant growth inhibition, hits give high values
In short: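 After exposure of the mgt1 yeast mutant to compound, growth was measured and reported as inhibition compared with vehicle controls.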

[5] = NCI Yeast Anticancer Drug Screen. Data for the rad50 strain (AID 155);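 also: 0% = growth of vehicle-only cultures of the same strain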; conditions: S. cerevisiae rad50 strain growth inhibition, hits give high values
In short: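 Cells are treated with compound, grown, and their growth is then scored against vehicle-only cultures of the same repair-deficient yeast strain.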

[6] = NCI Yeast Anticancer Drug Screen. Data for the mec2-1 strain (AID 157); conditions: S. cerevisiae mec2-1 strain, hits give high values
In short: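 Test agents were screened against the mec2-1 yeast strain, with defined DNA repair or cell cycle alteration. Growth was scored as inhibition against vehicle-only controls.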

[7] = NCI Yeast Anticancer Drug Screen. Data for the rad14 strain (AID 159);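 also: 0% = growth of vehicle-treated control cultures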; conditions: S. cerevisiae rad14 strain growth inhibition, hits give high values
In short: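 Readout: yeast growth inhibition, referenced to vehicle-only cultures. Strain bears a defined alteration in DNA damage repair.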

[8] = NCI Yeast Anticancer Drug Screen. Data for the sgs1 mgt1 strain (AID 161);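 also: 0% = growth of cultures given vehicle only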; conditions: S. cerevisiae sgs1 mgt1 strain, hits give high values
In short: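 Mutant yeast exposed to compound; growth scored against vehicle-only wells.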

[9] = NCI Yeast Anticancer Drug Screen. Data for the CLN2oe strain (AID 163);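 also: 0% = growth of vehicle-only control cultures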; conditions: S. cerevisiae CLN2oe strain, hits give high values
In short: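 Here, growth inhibition in a cell-cycle-altered yeast strain after compound exposure was quantified against vehicle control growth.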

[10] = NCI Yeast Anticancer Drug Screen. Data for the cln2 rad14 strain (AID 165);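 also: 0% = growth equal to vehicle treated cultures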; conditions: S. cerevisiae cln2 rad14 strain, hits give high values
In short: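 Growth of compound-exposed yeast (cln2 rad14 genotype) measured and expressed as inhibition relative to vehicle.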

[11] = NCI Yeast Anticancer Drug Screen. Data for the bub3 strain (AID 167); conditions: S. cerevisiae bub3 mutant strain, hits give high values
In short: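 Part of a panel of yeast mutants defective in DNA damage repair or cell cycle regulation. Each strain is grown with compound, and inhibition is calculated relative to solvent-treated cultures.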

[12] = NCI Yeast Anticancer Drug Screen. Data for the wt2 strain (AID 169);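 also: 0% = growth of vehicle-treated yeast cultures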; conditions: S. cerevisiae wt2 strain growth inhibition, hits give high values
In short: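 Genetically defined yeast strains from a DNA-repair/cell-cycle panel were used. Compound-exposed yeast growth was measured, and the inhibition was calculated relative to vehicle treatment.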

[13] = NCI Yeast Anticancer Drug Screen. Data for the mlh1 strain (AID 171);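 also: 0% = growth of vehicle-treated control cultures of the same strain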; conditions: S. cerevisiae mlh1 strain growth inhibition, hits give high values
In short: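 Here the genetically defined yeast mutant is grown with each compound, and the extent to which its growth falls below that of vehicle-exposed cells is reported.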

[14] = NCI Yeast Anticancer Drug Screen. Data for the sgs1 strain (AID 173);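 also: 0% = growth of vehicle-only control cultures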; conditions: S. cerevisiae sgs1 mutant, hits give high values
In short: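 Relative growth inhibition, referenced to vehicle, was determined in a yeast strain with a defined alteration affecting DNA damage repair or cell cycle control after compound exposure.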

[15] = NCI Yeast Anticancer Drug Screen. Data for the mlh1 rad18 strain (AID 175); conditions: S. cerevisiae mlh1 rad18 strain growth inhibition, hits give high values
In short: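 In this whole-cell yeast screen, a strain with altered DNA damage repair is challenged with compound, and its growth is measured against matched vehicle-treated controls.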

[16] = NCI Yeast Anticancer Drug Screen. Data for the rad18 strain (AID 177); conditions: S. cerevisiae rad18 mutant growth inhibition, hits give high values
In short: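 Screen uses a yeast strain with a defined lesion in DNA damage repair; compound effect is read as loss of growth compared to untreated vehicle cultures.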

[17] = at 5.0 µM (retest, dose inferred, filed as 0.5)
[18] = at 50.0 µM (retest, dose inferred, filed as 5.0)

Measured: growth inhibition

c1ccc2c(c1)Cn1c-2nc2ccccc21
active: [1]; at 33.0 µM 78% | [1]; at 100.0 µM 97% | [2]; at 100.0 µM 94% | [3]; at 100.0 µM 95% | [4]; at 33.0 µM 74% | [4]; at 100.0 µM 98% | [5]; at 33.0 µM 75% | [5]; [18] 74% | [5]; at 50.0 µM 84.3% | [5]; at 100.0 µM 96% | [6]; [17] 73% | [6]; [18] 85% | [6]; at 100.0 µM 98% | [7]; at 100.0 µM 97% | [8]; [18] 84% | [9]; at 100.0 µM 96% | [10]; [18] 87% | [11]; [18] 86% | [11]; at 100.0 µM 97% | [12]; at 100.0 µM 94% | [13]; at 100.0 µM 96% | [14]; at 100.0 µM 92% | [15]; [18] 78% | [15]; at 50.0 µM 83.4% | [16]; at 100.0 µM 95%
inactive: [1]; at 1.2 µM 1% | [1]; at 3.7 µM 1% | [1]; at 11.0 µM 8% | [2]; at 1.2 µM -27% | [2]; at 3.7 µM -21% | [2]; at 11.0 µM -28% | [2]; at 33.0 µM 5% | [3]; at 1.2 µM 2% | [3]; at 3.7 µM -4% | [3]; at 11.0 µM 8% | [3]; at 33.0 µM 62% | [4]; at 1.2 µM 15% | [4]; at 3.7 µM 3% | [4]; at 11.0 µM 30% | [5]; at 1.2 µM -9% | [5]; at 3.7 µM 1% | [5]; [17] 49% | [5]; at 11.0 µM 24% | [6]; at 1.2 µM 9% | [6]; at 3.7 µM 7% | [6]; at 11.0 µM 13% | [6]; at 33.0 µM 53% | [6]; at 50.0 µM 69.5% | [7]; at 1.2 µM -19% | [7]; at 3.7 µM -17% | [7]; at 11.0 µM -12% | [7]; at 33.0 µM 33% | [8]; [17] -27% | [9]; at 1.2 µM -18% | [9]; at 3.7 µM 0% | [9]; at 11.0 µM -23% | [9]; at 33.0 µM 18% | [10]; [17] 54% | [11]; at 1.2 µM -11% | [11]; at 3.7 µM -5% | [11]; [17] 27% | [11]; at 11.0 µM 3% | [11]; at 33.0 µM 68% | [12]; at 1.2 µM -24% | [12]; at 3.7 µM -5% | [12]; at 11.0 µM -4% | [12]; at 33.0 µM 34% | [13]; at 1.2 µM -31% | [13]; at 3.7 µM -8% | [13]; at 11.0 µM 2% | [13]; at 33.0 µM 36% | [14]; at 1.2 µM -7% | [14]; at 3.7 µM -21% | [14]; at 11.0 µM -21% | [14]; at 33.0 µM 31% | [15]; [17] 50% | [16]; at 1.2 µM -7% | [16]; at 3.7 µM -4% | [16]; at 11.0 µM -1% | [16]; at 33.0 µM 25%

O=C1OC2C(O)COC2(OCc2c[nH]c3ccccc23)C1O (stereo not drawn) (tested in a mixture with another compound)
inactive: [1]; at 1.2 µM -2% | [1]; at 3.7 µM -1% | [1]; at 11.0 µM 1% | [1]; at 33.0 µM 24% | [2]; at 1.2 µM -1% | [2]; at 3.7 µM -1% | [2]; at 11.0 µM 0% | [2]; at 33.0 µM 12% | [3]; at 1.2 µM -5% | [3]; at 3.7 µM 3% | [3]; at 11.0 µM 7% | [3]; at 33.0 µM 14% | [3]; at 100.0 µM 15% | [5]; at 1.2 µM 2% | [5]; at 3.7 µM 5% | [5]; [17] 1% | [5]; at 11.0 µM 19% | [5]; at 33.0 µM 26% | [5]; [18] 15% | [5]; at 50.0 µM 66.4% | [6]; at 1.2 µM 0% | [6]; at 3.7 µM 1% | [6]; [17] -3% | [6]; at 11.0 µM 1% | [6]; at 33.0 µM 12% | [6]; [18] 22% | [6]; at 50.0 µM 49.1% | [7]; at 1.2 µM -2% | [7]; at 3.7 µM 2% | [7]; at 11.0 µM 4% | [7]; at 33.0 µM 30% | [8]; [17] -3% | [8]; [18] 48% | [8]; at 50.0 µM 66.5% | [9]; at 1.2 µM 1% | [9]; at 3.7 µM 1% | [9]; at 11.0 µM 0% | [9]; at 33.0 µM 9% | [9]; at 100.0 µM 54% | [10]; [17] -2% | [10]; [18] 36% | [10]; at 50.0 µM 42.4% | [11]; at 1.2 µM 0% | [11]; at 3.7 µM 3% | [11]; [17] -1% | [11]; at 11.0 µM 3% | [11]; at 33.0 µM 22% | [11]; [18] 46% | [11]; at 50.0 µM 6.5% | [12]; at 1.2 µM -2% | [12]; at 3.7 µM 7% | [12]; at 11.0 µM 0% | [12]; at 33.0 µM 5% | [13]; at 1.2 µM -1% | [13]; at 3.7 µM -2% | [13]; at 11.0 µM -2% | [13]; at 33.0 µM 11% | [14]; at 1.2 µM -1% | [14]; at 3.7 µM 0% | [14]; at 11.0 µM 3% | [14]; at 33.0 µM 43% | [15]; [17] -3% | [15]; [18] 26% | [16]; at 1.2 µM 0% | [16]; at 3.7 µM 2% | [16]; at 11.0 µM 9% | [16]; at 33.0 µM 68%
active: [1]; at 100.0 µM 84% | [2]; at 100.0 µM 88% | [5]; at 100.0 µM 95% | [6]; at 100.0 µM 91% | [7]; at 100.0 µM 95% | [11]; at 100.0 µM 92% | [12]; at 100.0 µM 75% | [13]; at 100.0 µM 87% | [14]; at 100.0 µM 92% | [15]; at 50.0 µM 88.9% | [16]; at 100.0 µM 96%

[Pt].c1ccc(P(CCP(c2ccccc2)c2ccccc2)CCP(c2ccccc2)c2ccccc2)cc1
active: [1]; at 33.0 µM 89% | [1]; at 100.0 µM 84% | [2]; at 33.0 µM 94% | [2]; at 100.0 µM 90% | [3]; at 100.0 µM 85% | [4]; at 33.0 µM 92% | [4]; at 100.0 µM 94% | [7]; at 33.0 µM 81% | [7]; at 100.0 µM 91% | [9]; at 33.0 µM 95% | [9]; at 100.0 µM 88% | [12]; at 33.0 µM 83% | [12]; at 100.0 µM 93% | [13]; at 33.0 µM 94% | [13]; at 100.0 µM 92% | [14]; at 33.0 µM 96% | [14]; at 100.0 µM 94% | [16]; at 33.0 µM 94% | [16]; at 100.0 µM 83%
inactive: [1]; at 1.2 µM -15% | [1]; at 3.7 µM 2% | [1]; at 11.0 µM 7% | [2]; at 1.2 µM -1% | [2]; at 3.7 µM 6% | [2]; at 11.0 µM 19% | [3]; at 1.2 µM -8% | [3]; at 3.7 µM -1% | [3]; at 11.0 µM 11% | [3]; at 33.0 µM 61% | [4]; at 1.2 µM -5% | [4]; at 3.7 µM -18% | [4]; at 11.0 µM 2% | [7]; at 1.2 µM 4% | [7]; at 3.7 µM -2% | [7]; at 11.0 µM 22% | [9]; at 1.2 µM -18% | [9]; at 3.7 µM -4% | [9]; at 11.0 µM 4% | [12]; at 1.2 µM -7% | [12]; at 3.7 µM -4% | [12]; at 11.0 µM 2% | [13]; at 1.2 µM 5% | [13]; at 3.7 µM -5% | [13]; at 11.0 µM -1% | [14]; at 1.2 µM 2% | [14]; at 3.7 µM 5% | [14]; at 11.0 µM 41% | [16]; at 1.2 µM -33% | [16]; at 3.7 µM 6% | [16]; at 11.0 µM 20%

From PubChem BioAssay (NCI)
